Luciferase inh = blocks purified firefly luciferase enzyme activity. P08659. purified P. pyralis luciferase, luminescence, biochemical. Potency, µM (series often up to 115 µM), actives largely listed as inhibitors. hit rate 2.5% among 76,000; also: nearly all actives have a fitted effect of over 65% in size
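Biochemical qHTS: compound (6-point titration) added to 10uM D-luciferin plus 10uM ATP in Tris acetate pH 7.5 buffer with Mg, Tween-20 and BSA, then purified enzyme at 10nM; light output imaged.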
GPT2 inh = inhibitors of human GPT2 alanine aminotransferase | Q8TD30 | hit rate 0.25% among 100,000 | Potency, µM (top dose mostly 57.7 µM), most hits filed as inhibitors | Recombinant GPT2, coupled pyruvate oxidase/HRP Amplex Red fluorescence; also: nearly all actives have a fitted effect of over 60% in size
Target sequence (Q8TD30 whole entry, looked up): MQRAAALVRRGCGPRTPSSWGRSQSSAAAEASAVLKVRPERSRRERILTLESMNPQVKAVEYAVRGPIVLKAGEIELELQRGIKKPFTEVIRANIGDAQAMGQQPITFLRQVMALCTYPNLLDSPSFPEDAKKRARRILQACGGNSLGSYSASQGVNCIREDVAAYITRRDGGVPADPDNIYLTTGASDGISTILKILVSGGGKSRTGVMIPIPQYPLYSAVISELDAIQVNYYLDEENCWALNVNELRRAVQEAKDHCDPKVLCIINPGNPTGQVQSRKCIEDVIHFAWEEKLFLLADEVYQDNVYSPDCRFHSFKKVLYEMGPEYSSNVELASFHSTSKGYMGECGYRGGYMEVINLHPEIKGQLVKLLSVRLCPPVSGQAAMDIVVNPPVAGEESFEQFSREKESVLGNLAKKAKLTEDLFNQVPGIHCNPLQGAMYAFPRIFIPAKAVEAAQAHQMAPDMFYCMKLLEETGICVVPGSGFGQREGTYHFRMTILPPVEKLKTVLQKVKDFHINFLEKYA
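Recombinant GPT2 (10ng/uL) with 250uM a-KG and 2mM L-alanine, 30 min at room temperature, in HEPES pH 7.5 buffer. Pyruvate detected by pyruvate oxidase/HRP/Amplex Red fluorescence after 30 min in the dark; AOA (50uM) as positive control.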
HEK cytotox = cytotoxic compounds in HEK 293 cells. HEK 293 viability, ATP luminescence (CellTiter-Glo), 48-72 h. Potency, µM (titrated, usually from 115 µM), actives largely listed as inhibitors. hit rate 6.6% among 94,000. AID 1345083; also: nearly all actives have a fitted effect of over 60% in size
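HEK 293 cells at 250 cells/well were exposed to compounds by pintool transfer for 48 or 72 hr at 37 degree Celsius, 5% CO2. Viability was read as ATP-coupled luminescence with CellTiter-Glo after 10 min at room temperature.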
NPR1 antag = human Npr1 receptor antagonism | hit rate 1.6% among 76,000 | HEK293 hNpr1 GloSensor cGMP, ANP-stimulated luminescence | AID 1347048 | Potency, µM (highest dose often 46.3 µM), usual class: inhibitors; calls by dose curve; also: nearly all actives have a fitted effect of over 60% in size
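Compound pre-incubated 30 min at room temperature on GloSensor-loaded HEK293 cells stably carrying hNpr1 and the pGS-40F cGMP biosensor. Stimulation uses hNppA at 0.1 nM final; luminescence is taken at baseline and 20 min post-agonist.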
NIH3T3 tox = NIH 3T3 cell cytotoxicity; Potency, µM (series often up to 96.7 µM), hits mostly inhibitors; AID 1345082; hit rate 4.3% among 94,000; NIH 3T3 viability, CellTiter-Glo ATP luminescence, 48-72 h; also: nearly all actives have a fitted effect of over 55% in size
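ATP-dependent luminescence (CellTiter-Glo) served as the viability signal for NIH 3T3 cells treated with compound for 48 or 72 hr at 37 °C.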
Of the large screens only hits and unclear results are named; the others gave an inactive call. Sampled rows, rich in hits. Any-hit rate of the full collection: about 10%. Unless noted, calls follow the shape of the dose curve; as a rule, active = well fitted curve in the direction sought with a large enough effect; inconclusive = small, poorly fitted or top-dose-only effect, or another doubt; inactive = no such curve, though single readings can be large; an effect the other way counts as inactive or inconclusive.

Cc1cc(Cl)ccc1NC(=O)C1CCN(C(=O)c2ncn3c2COC(c2ccc(F)cc2)C3)CC1 (stereo not given)	Luciferase inh inconclusive, HEK cytotox inconclusive
CN(C)c1cccc(NC(=O)Cc2c[nH]c3ncc(-c4cnn(C)c4)cc23)c1	HEK cytotox 71µM, NIH3T3 tox 32µM
O=C(CC[C@@H]1CNC(=O)[C@@H]2C[C@H](NCc3ccccn3)CN12)NCc1ccccc1	HEK cytotox 71µM, NIH3T3 tox 56µM
C=CCOC(=O)C1=C(C)N=C2SC=C(CC(=O)N3CCCC3)N2C1c1cccc(OC)c1OC (stereo not given)	none
O=C(NCc1ccccc1)C1CC(=O)N(C2CN(S(=O)(=O)c3cccc(F)c3)C2)C1 (stereo not given)	none (no result: Luciferase inh, NPR1 antag)
Cc1ccc(C(=O)N2CC(N3C(=O)c4c(c(C)nn4-c4ccccc4)C3C3CC3)C2)cc1 (stereo not given)	none (no result: Luciferase inh, GPT2 inh, NPR1 antag)
COc1ccc(C(=O)N2CCC3(CC2)OC(=O)N(Cc2ccccc2F)C3(C)c2ccccc2)cc1 (stereo not given)	HEK cytotox 44.7µM, NIH3T3 tox 35.5µM
Clc1ccc(-c2cnc([C@@H]3COCCN3C3CCCCC3)[nH]2)s1	HEK cytotox 79µM, NIH3T3 tox 79µM
O=C(NCCNC(=O)c1cccc(-c2ccsc2)c1)Nc1ccc(Cl)cc1	HEK cytotox inconclusive, NIH3T3 tox inconclusive (no result: Luciferase inh, NPR1 antag)
COCC(=O)N[C@H]1C[C@@H](Cc2cc(CN(C)Cc3ccccc3)on2)C1(C)C	GPT2 inh inconclusive, HEK cytotox inconclusive, NIH3T3 tox inconclusive
CS(=O)(=O)N1CCc2ccc(C(=O)Nc3ccc(Cl)c(C(F)(F)F)c3)cc21	Luciferase inh 18µM, HEK cytotox 20µM, NPR1 antag inconclusive
O=C1Nc2ccccc2C12CN([S+](=O)([O-])c1cccc(C(F)(F)F)c1)C2	NIH3T3 tox inconclusive (no result: Luciferase inh, NPR1 antag)
CCOC(=O)N1CCC(N(C)CC2CCN(CCc3ccc(F)cc3)CC2)CC1	HEK cytotox inconclusive, NIH3T3 tox inconclusive
Cc1ccc(C2Cn3nnc(C(=O)N4CCN(C(=O)c5cccc(N(C)C)c5)CC4)c3CO2)cc1 (stereo not given)	Luciferase inh inconclusive, HEK cytotox 18µM, NPR1 antag inconclusive
Cc1nn(-c2ccccc2)c2c1C(C)N(C1CCCN(C(=O)c3ccccc3Cl)C1)C2=O (stereo not given)	HEK cytotox 40µM, NIH3T3 tox inconclusive (no result: Luciferase inh, GPT2 inh, NPR1 antag)
CC(=O)NC1CCCN(Cc2ccc(-c3cc(C)cc(C)c3)cc2)C1 (stereo not given)	HEK cytotox inconclusive, NIH3T3 tox inconclusive (no result: Luciferase inh, NPR1 antag)
CNC(=O)c1cc(C2CC2)nc2c1c(C1CCCN1C(=O)c1ccncc1)nn2C (stereo not given)	none (no result: Luciferase inh, GPT2 inh, NPR1 antag)
CCOCCCNc1ncnc2c1CN(C1CCNC1)C(=O)CN2C (stereo not given)	none (no result: Luciferase inh, NPR1 antag)
COc1ccc(CNC(=O)N2CCCC2c2noc(COc3ccc(C)cc3)n2)cc1 (stereo not given)	HEK cytotox inconclusive, NIH3T3 tox inconclusive
Cc1ccc(SC2CCN(Cc3cc4n(n3)CCNC4)CC2)cc1	HEK cytotox 14µM, NIH3T3 tox 14µM
CCOC(=O)N1CCC(Oc2cnc3c(ccn3-c3cncnc3)c2)CC1	NIH3T3 tox 10µM
COc1ccc(Nc2cnc3ccc(-c4ccccc4)nn23)cc1	Luciferase inh inconclusive, HEK cytotox 71µM, NIH3T3 tox inconclusive
CCN1c2cc(C(=O)N3CCN(c4ccccc4)CC3)ccc2C(=O)N2CCCCCC21 (stereo not given)	HEK cytotox 28.2µM
Cc1ccc(C(=O)N[C@H]2C[C@@H](c3nc(-c4ccc5c(c4)OCO5)no3)N(C)C2)cc1	HEK cytotox inconclusive, NIH3T3 tox 79µM
O=C(Cc1cccc(Cl)c1)NCCNC(=O)c1cccc(-c2ccc(C(F)(F)F)cc2)c1	HEK cytotox inconclusive (no result: Luciferase inh, NPR1 antag)
COc1ccccc1-c1cnc(Nc2cccnc2OC)c2c1CCO2	Luciferase inh inconclusive, HEK cytotox 28µM, NIH3T3 tox inconclusive
COc1ccc(-c2nnc(C[C@@H]3C[C@@H](C(C)C)[C@H](CN4CCN(c5ncccn5)CC4)C=C3C)o2)cc1	HEK cytotox 40µM, NIH3T3 tox inconclusive
O=C1CN(Cc2ccc(-c3ccsc3)cc2)CCN1c1cc(Cl)ncn1	HEK cytotox 35.5µM, NPR1 antag inconclusive, NIH3T3 tox inconclusive
COc1ccc(C(=O)N2CCCC(c3nc(CCOCC4CCCC4)no3)C2)cc1F (stereo not given)	HEK cytotox 44.7µM, NPR1 antag inconclusive, NIH3T3 tox inconclusive
